In PubChem BioAssay (NCATS):
A number with no mark means an inactive call. Results filed as inconclusive are left out. A call without a number means that no potency is given here. Active and inactive are the calls of the source. Calls follow the shape of the dose curve; as a rule, active = well fitted curve in the direction sought with a large enough effect; inconclusive = small, poorly fitted or top-dose-only effect, or another doubt; inactive = no such curve, though single readings can be large; an effect the other way counts as inactive or inconclusive.

What was measured:
[1] = Cellular Toxicity (caspase-3) Mesangial (AID 660); settings: mesangial cells, normalized: DMSO 0%, 100 µM tamoxifen 100%; at 91.7 µM (top of the series);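 also: combined caspase 3 and 7 activity read by Caspase-Glo luminescence; cells exposed to compound for 16 h before the caspase read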
In short: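 Human renal glomerular mesangial cells, 1000/well, 5 h at 37 C before 16 h compound treatment. Caspase-Glo 3/7 luminescence after 20 min; normalized to DMSO and 100 uM tamoxifen, AC50 from Hill fit.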

[2] = Cellular Toxicity (caspase-3) SK-N-SH (AID 661)
In short: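 Human SK-N-SH neuroblastoma cells, 1500/well, were exposed to compounds for 16 hours at 37 °C. Caspase-Glo 3/7 luminescence was normalized to DMSO (basal) and 10 uM staurosporine (100%), and AC50 came from a Hill fit.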

[3] = Cellular Toxicity (caspase-3) H-4-II-E (AID 663); settings: H-4-II-E rat hepatoma, scaled: DMSO 0%, 100 µM tamoxifen 100%; at 92.2 µM (top of the series);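 also: cells exposed to compound for 16 hr before readout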
In short: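 Apoptosis induction is scored as increased luminescence from caspase 3/7 substrate cleavage in rat hepatoma H-4-II-E cells exposed to compound for 16 hr. Activity is scaled between DMSO and 100 uM tamoxifen.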

[4] = Cellular Toxicity (caspase-3) Hek293 (AID 664); settings: HEK293 caspase-3 activation, DMSO = 0%, 100 µM tamoxifen = 100%; at 92.2 µM (top of the series);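 also: cells exposed to compound for 16 h at 37 °C before readout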
In short: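 HEK293 cells in complete medium treated 16 h at 37 °C, then Caspase-Glo 3/7 luminescence read after 20 min at room temperature. Normalized to DMSO and 100 uM tamoxifen; AC50 from Hill fit of concentration-response.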

[5] = Cellular Toxicity (caspase-3) N2a (AID 665);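 also: compound exposure lasted 16 h at 37 °C before readout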
In short: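 Mouse N2a neuroblastoma cells, 1500 per well, treated 16 h at 37 °C in complete medium; caspase-3/7 activity by Caspase-Glo luminescence after 1 h. Normalized to DMSO and 10 uM staurosporine; AC50 from Hill fits.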

[6] = Cellular Toxicity (caspase-3) NIH 3T3 (AID 666);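 also: caspase signal read after 16 h compound exposure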
In short: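 Mouse NIH 3T3 fibroblasts (1000/well) treated 16 h at 37 C; caspase-3/7 activity measured by Caspase-Glo 3/7 luminescence after 20 min. Normalized to DMSO and 100 uM tamoxifen; AC50 from Hill fits.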

[7] = Cellular Toxicity (caspase-3) Renal Proximal Tubule (AID 667); settings: Potency: caspase-3 activation;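 also: cells exposed to compound for 16 hours at 37 °C before detection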
In short: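 Freshly isolated primary rat kidney proximal tubule cells, 1000/well, treated 16 hr at 37 °C, then Caspase-Glo 3/7 luminescence after 1 hr. Normalized to DMSO and 10 uM staurosporine; AC50 from Hill fit.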

[8] = target: Cytochrome P450 3A4 (Homo sapiens) (UniProt P08684); experiment: qHTS Assay for Inhibitors and Substrates of Cytochrome P450 3A4 (AID 884); also: nearly all actives have a fitted effect of over 50% in size; also: potency is read from the fitted curve at half-maximal effect
In short: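 20 nM human CYP3A4 with 25 uM Luciferin-PPXE (at KM) in 200 mM KPO4, preincubated 10 min with compound; NADPH regeneration started a 60 min RT reaction. Luciferin detected by luminescence, normalized to 57 uM ketoconazole as full inhibition.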

[9] = Cell Viability - LYMP2-001 (AID 921); also: nearly all actives have a fitted effect of over 70% in size
In short: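 Human lymphoblastoid LYMP2-001 cells, 2500 per well, in complete medium, treated 24 h at 37 C. Viability from cellular ATP by CellTiter-Glo luminescence; AC50 from Hill-equation fits of qHTS concentration-response.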

[10] = MultiTox-Fluor Cytotoxicity Assay - LYMP1-001 - Dead Cells (AID 946)
In short: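 Seed 2500 LYMP1-001 cells/well, incubate 5 hr at 37 C; add compound, 16 hr at 37 C; add MultiTox-Fluor reagent, 60 min RT; read dead-cell fluorescence Ex/Em=485/520. Normalize to DMSO and 15 uM tetraoctylammonium bromide.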

[11] = MultiTox-Fluor Cytotoxicity Assay - LYMP1-001 - Live Cells (AID 947)
[12] = Cell Viability - LYMP1-002 - Assay at 16 hr (AID 948)
In short: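 LYMP1-002 human lymphoblastoid cells, 2500/well, were treated with compounds for 16 hr at 37 C in complete medium. Viability was read as intracellular ATP by CellTiter-Glo luminescence, and AC50 was derived from a Hill fit to concentration-response data.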

[13] = MultiTox-Fluor Cytotoxicity Assay - LYMP1-002 - Live Cells (AID 955)
In short: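 Human lymphoblastoid LYMP1-002 cells, 2500/well, treated 16 h at 37 C in complete medium. Live-cell protease activity via GF-AFC fluorescence (Ex/Em 405/510) after 60 min reagent incubation; AC50 from Hill fits.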

[14] = MultiTox-Fluor Cytotoxicity Assay - LYMP1-002 - Dead Cells (AID 960); also: nearly all actives have a fitted effect of over 60% in size
In short: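 Human lymphoblastoid LYMP1-002 cells, 2500/well, treated 16 h at 37 C; dead-cell protease cleavage of bis-AAF-R110 read by fluorescence (485/520); normalized to DMSO and 15 uM tetraoctylammonium bromide; AC50 from Hill fit.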

[15] = MultiTox-Fluor Cytotoxicity Assay - LYMP1-003 - Dead Cells (AID 961); also: nearly all actives have a fitted effect of over 70% in size
In short: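 LYMP1-003 lymphoblastoid, 2500 cells/well, 5 hr settle then 16 hr cpd at 37 C; MultiTox-Fluor reagent 60 min RT; Ex/Em 485/520 dead-cell signal; norm. DMSO = 0%, 15 uM tetraoctylammonium bromide = 100%; Hill AC50.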

[16] = MultiTox-Fluor Cytotoxicity Assay - LYMP1-003 - Live Cells (AID 962);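 also: cytotoxic hits lower the live-cell protease signal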
In short: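 LYMP1-003 lymphoblastoid cells, 2500/well in complete medium, treated 16 h at 37 C; live-cell protease cleavage of GF-AFC read by fluorescence (Ex/Em 405/510) after 60 min reagent; AC50 from Hill fits of concentration-response.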

[17] = Cell Viability - LYMP1-003 - Assay at 24 hr (AID 963)
In short: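 Human lymphoblastoid LYMP1-003 cells, 2500/well, treated 24 h at 37 C in complete medium. Viability read as intracellular ATP by CellTiter-Glo luminescence after 30 min at room temperature; AC50 from Hill-equation fits of qHTS concentration-response.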

[18] = Cell Viability - LYMP1-003 - Assay at 40 hr (AID 964); also: nearly all actives have a fitted effect of over 60% in size
In short: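 LYMP1-003 human lymphoblastoid cells, 2500/well, preincubated 5 h at 37 C, then treated with compound for 40 h at 37 C. Intracellular ATP read by CellTiter-Glo luminescence after 30 min at room temperature; AC50 from Hill-equation fits.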

[19] = Cell Viability - LYMP2-003 (AID 965);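 also: cells exposed to compounds for 24 h before reading; nearly all actives have a fitted effect of over 50% in size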
In short: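 Human lymphoblastoid LYMP2-003 cells, 2500/well, exposed to compounds for 24 h at 37 C in complete medium. Viability read as intracellular ATP by CellTiter-Glo luminescence; AC50 from Hill-equation fits of qHTS concentration-response data.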

[20] = target: Cytochrome P450 3A4 (Homo sapiens) (UniProt P08684); experiment: qHTS Assay for Activators of Cytochrome P450 3A4 (AID 885); also: nearly all actives have a fitted effect of over 65% in size
In short: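 Steps: enzyme/substrate mix dispensed; compound added, 10 min RT; NADPH regeneration solution added, 60 min RT; luciferin detection buffer stops reaction; 20 min later luminescence measured.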

Sequence of Cytochrome P450 3A4 (Homo sapiens) (P08684 whole entry, looked up): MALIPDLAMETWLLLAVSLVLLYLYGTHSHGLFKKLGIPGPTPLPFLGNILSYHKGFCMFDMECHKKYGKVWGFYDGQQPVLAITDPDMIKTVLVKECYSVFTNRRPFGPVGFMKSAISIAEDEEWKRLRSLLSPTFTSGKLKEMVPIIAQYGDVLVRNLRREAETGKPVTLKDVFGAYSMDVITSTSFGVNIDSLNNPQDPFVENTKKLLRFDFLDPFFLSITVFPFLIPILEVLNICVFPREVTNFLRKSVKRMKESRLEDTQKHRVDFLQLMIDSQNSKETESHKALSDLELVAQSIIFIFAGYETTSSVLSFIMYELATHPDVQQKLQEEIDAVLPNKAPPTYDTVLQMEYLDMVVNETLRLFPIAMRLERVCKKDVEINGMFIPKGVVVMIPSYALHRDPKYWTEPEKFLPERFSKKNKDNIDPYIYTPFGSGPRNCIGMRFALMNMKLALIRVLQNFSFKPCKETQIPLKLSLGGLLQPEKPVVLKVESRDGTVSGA

SMILES	caspase-3 activation [1] [%]	outcome [2]	caspase-3 activation [3] [%]	caspase-3 activation [4] [%]	outcome [5]	outcome [6]	Potency [7]	Potency [8]	Potency [9]	outcome [10]	outcome [11]	outcome [12]	outcome [13]	outcome [14]	Potency [15]	Potency [16]	Potency [17]	Potency [18]	Potency [19]	outcome [20]
CC/C(C)=N/O	0.891	inactive	-0.877	1.42	inactive	inactive	inactive	inactive	inactive	inactive	inactive	inactive	inactive	inactive	inactive	inactive	inactive	inactive	inactive	
C=C(C)C(=O)OC	0.161	inactive	1.27	1.97	inactive	inactive	inactive	inactive	inactive	inactive	inactive	inactive	inactive	inactive	inactive	inactive	inactive	inactive	inactive	
O=C(O)c1ccc(C(=O)O)cc1	-1.02	inactive	0.895	-1.8	inactive	inactive	inactive	inactive	inactive	inactive	inactive	inactive	inactive	inactive	inactive	inactive	inactive	inactive	inactive	
CC(=O)OCc1ccco1	-0.525	inactive	-0.245	-4.85	inactive	inactive	inactive	inactive	inactive	inactive	inactive	inactive	inactive	inactive	inactive	inactive	inactive	inactive	inactive	
BrC(Br)C(Br)Br	-0.634	inactive	0.661	-0.575	inactive	inactive	inactive	inactive	inactive	inactive	inactive	inactive	inactive	inactive	inactive	inactive	inactive	inactive	inactive	
C=C(C)C(=O)OCC(C)O (stereo unspecified)	0.397	inactive	0.102	-1.45	inactive	inactive	inactive	inactive	inactive	inactive	inactive	inactive	inactive	inactive	inactive	inactive	inactive	inactive	inactive	
CC(C)(c1cc(Br)c(OCC(Br)CBr)c(Br)c1)c1cc(Br)c(OCC(Br)CBr)c(Br)c1 (stereo unspecified)	0.758	inactive	1.29	16.5	inactive	inactive	inactive	inactive	inactive	inactive	inactive	inactive	inactive	inactive	inactive	inactive	inactive	inactive	inactive	
C1CCCC1	-0.162	inactive	-0.556	0.0682	inactive	inactive	inactive	inactive	inactive	inactive	inactive	inactive	inactive	inactive	inactive	inactive	inactive	inactive	inactive	
Cc1ccc([N+](=O)[O-])c(N)c1	-0.782	inactive	-0.384	0.555	inactive	inactive	inactive	inactive	inactive	inactive	inactive	inactive	inactive	inactive	inactive	inactive	inactive	inactive	inactive	
CCOc1cccc(N)c1	0.896	inactive	1.28	-0.477	inactive	inactive	inactive	31.6 µM (active)	inactive	inactive	inactive	inactive	inactive		inactive	inactive	inactive		inactive	inactive
CC(C=O)Cc1ccc(C(C)(C)C)cc1 (stereo unspecified)	0.925	inactive	0.297	-0.395	inactive	inactive	inactive	inactive	inactive	inactive	inactive	inactive	inactive	inactive	inactive	inactive	inactive	inactive	inactive	
C1CCC2OC2C1 (stereo unspecified)	-0.0644	inactive	-0.699	1.05	inactive	inactive	inactive	inactive	inactive	inactive	inactive	inactive	inactive	inactive	inactive	inactive	inactive	inactive	inactive	
O=C1OC(=O)c2cc([N+](=O)[O-])ccc21	-0.00553	inactive	-0.24	-0.39	inactive	inactive	inactive	inactive	inactive	inactive	inactive	inactive	inactive	inactive	inactive	inactive	inactive	inactive	inactive	
CSc1ccc(C=O)cc1	-0.251	inactive	2.78	0.206	inactive	inactive	inactive	inactive	inactive	inactive	inactive	inactive	inactive	inactive	inactive	inactive	inactive	inactive	inactive	
CC(C)(C)c1ccc(OCC2CO2)cc1 (stereo unspecified)	1.34	inactive	0.475	-2.1	inactive	inactive	inactive	inactive	inactive	inactive	inactive	inactive	inactive	inactive	inactive	inactive	inactive	inactive	inactive	
Cc1cccc2sc(N)nc12	-0.691	inactive	-0.522	1.8	inactive	inactive	inactive	inactive	inactive	inactive	inactive	inactive	inactive	inactive	inactive	inactive	inactive	inactive	inactive	
Cc1ccc2ccccc2c1[N+](=O)[O-]	0.0968	inactive	-1.44	-2.81	inactive	inactive	inactive	inactive	inactive	inactive	inactive	inactive	inactive	inactive	inactive	inactive	inactive	inactive	inactive	
CCNc1ccccc1	-0.0326	inactive	-0.349	-0.687	inactive	inactive	inactive	inactive	inactive	inactive	inactive	inactive	inactive	inactive	inactive	inactive	inactive	inactive	inactive	
CCOc1ccccc1N	1.9	inactive	-0.577	-1.95	inactive	inactive	inactive	inactive	inactive	inactive	inactive	inactive	inactive	inactive	inactive	inactive	inactive	inactive	inactive	
C=C(C)C(=O)OCC(C)C	1.08	inactive	0.664	-0.498	inactive	inactive	inactive	inactive	inactive	inactive	inactive	inactive	inactive	inactive	inactive	inactive	inactive	inactive	inactive	
CCCCCCCN	1.08	inactive	2.21	-0.824	inactive	inactive	inactive	inactive	inactive	inactive	inactive	inactive	inactive	inactive	inactive	inactive	inactive	inactive	inactive	
Cc1cscn1	0.991	inactive	0.996	1.04	inactive	inactive	inactive	inactive	inactive	inactive	inactive	inactive	inactive	inactive	inactive	inactive	inactive	inactive	inactive	
CC(=C/C=C/C(C)=C/C=C/C=C(C)/C=C/C=C(C)/C=C/C(=O)O)/C=C/C(=O)O	-0.768	inactive	0.467	-1.17	inactive	inactive	inactive	inactive	inactive	inactive	inactive	inactive	inactive	inactive	inactive	inactive	inactive	inactive	inactive	
O=C(O)c1cccc([N+](=O)[O-])c1	-1.42	inactive	-0.0521	2.38	inactive	inactive	inactive	inactive	inactive	inactive	inactive	inactive	inactive	inactive	inactive	inactive	inactive	inactive	inactive	
CCC(C)O (stereo unspecified)	0.681	inactive	1.46	-1.23	inactive	inactive	inactive	inactive	inactive	inactive	inactive	inactive	inactive	inactive	inactive	inactive	inactive	inactive	inactive	
Cc1ccc(Cl)cc1	0.555	inactive	0.337	0.748	inactive	inactive	inactive	inactive	inactive	inactive	inactive	inactive	inactive	inactive	inactive	inactive	inactive	inactive	inactive	
NC(N)=S	-0.0158	inactive	1.67	-1.2	inactive	inactive	inactive	inactive	inactive	inactive	inactive	inactive	inactive	inactive	inactive	inactive	inactive	inactive	inactive	
O=C1CCC(=O)O1	0.974	inactive	0.691	0.163	inactive	inactive	inactive	inactive	inactive	inactive	inactive	inactive	inactive	inactive	inactive	inactive	inactive	inactive	inactive	
